61 compounds from PubChem BioAssay AID868 (SRMLSC, 2007) can be followed below.

Among all 190,000 compounds or so, about 3,500 (1.8%) were called active.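 How the source made its calls: active means inhibition above a set limit, 3 SD over mean compound inhibition (cut at about 8.4% in these data); inactive means the rest.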 The full list was thinned out, with actives kept by preference.

The inhibition is the drop in the measured response relative to a control, in per cent.

A short description of the assay: RAM signaling blockers in budding yeast – dse1pr::URA3 reporter, 5-FOA selection, primary screen (AID 868).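 Further: 0% = DMSO-only wells with no growth and 100% = 10 µM 1-NA-PP1 full growth.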 Conditions: S. cerevisiae dse1pr::URA3 reporter, 5-FOA growth OD615, 2 d; at 50 µM; stronger effect = higher value; analog-sensitive cbk1-as2 kinase mutant strain.
Take `COc1ccc(OCC(=O)OCC(=O)Nc2ccc(S(=O)(=O)N3CCCCC3)cc2)cc1`: the inhibition is 4.54% (inactive).

As to `Cc1ccc(NC(=S)NC(=O)c2ccc(-c3ccccc3)cc2)c(C)c1`, the inhibition is 8.7% (active).

As to `CC(C)Nc1nnc(SCC(=O)c2c[nH]c3ccccc23)s1`, the inhibition is 0.26% (inactive).

With `COc1ccc(C(CC(=O)O)NC(=O)Cc2ccccc2)cc1` (stereo unspecified), the inhibition is 0.54% (inactive).

On to `CCOC(=O)CSc1nc2c(sc(=S)n2CCc2ccccc2)c(=O)n1Cc1ccco1`, for which the inhibition was 10.1% (active).

In the case of `COc1ccc(C=Nc2cccc3ncccc23)cc1`, the inhibition was 0.48% (inactive).

Take `Cc1ccc(CN2CCN(Cc3cn(C)nc3-c3ccccc3)CC2CCO)o1` (stereo unspecified): the inhibition is 0.52% (inactive).

Take `CN(C)S(=O)(=O)c1cccc(NC(=O)COC(=O)c2cc(=O)[nH]c(=O)[nH]2)c1`: the inhibition was 0.97% (inactive).

On to `CCn1c(COc2ccccc2)nnc1SCC(=O)NCc1ccco1`, for which the inhibition was 0.66% (inactive).

For the compound `O=c1[nH]c(N2CCN(Cc3ccc4c(c3)OCO4)CC2)nc2c1CCCC2`, the inhibition was 0.84% (inactive).

On to `C=C(C)CNC(=S)N/N=C/c1ccccc1OCC(=O)O`, for which the inhibition is 0% (inactive).

As for `CCc1nnc(NC(=O)c2cccs2)s1`, the inhibition was 1.49% (inactive).

Take `O=C1/C(=C/c2cccs2)CCc2ccccc21`: the inhibition was -0.39% (inactive).

In the case of `C/C(CCC(=O)OC[C@H]1O[C@H](C#Cc2ccccc2)C=C[C@@H]1Oc1ccc(C)cc1)=N\OC[C@@H](O)[C@H]1O[C@@H]2OC(C)(C)O[C@@H]2[C@H]1O`, the inhibition was 11.1% (active).

For the compound `CN(C)CCCO/N=C(\c1ccccc1)c1ccncc1`, the inhibition was 1.14% (inactive).

`S=C(NCc1ccc(Cl)cc1)NC1CCCCC1`: the inhibition was 10.9% (active).

Regarding `O=C(/C=C/c1ccccc1Cl)Nc1ccc(S(=O)(=O)Nc2ncccn2)cc1`, the inhibition is 5.65% (inactive).

`OCCC1CN(Cc2ccccc2-c2ccco2)CCN1Cc1ccsc1` (stereo unspecified): the inhibition is 0.13% (inactive).

Regarding `CC(C)(C)n1nnnc1C(c1cccs1)N(Cc1cccnc1)CC1CCCO1` (stereo unspecified), the inhibition was 4.18% (inactive).

As to `COc1ccc(C(=O)Nc2ccc(S(=O)(=O)NC(C)C)cc2)cc1`, the inhibition was 1.59% (inactive).

On to `O=C(O)c1cnn2c(C(F)(F)F)cc(-c3ccccc3)nc12`, for which the inhibition is 0.53% (inactive).

In the case of `CCN(CC)S(=O)(=O)c1ccc(N(C)Cc2cccc(OC)c2OC)nc1`, the inhibition is 2.24% (inactive).

As to `COc1cc(C(=O)NNC(=O)c2ccc(S(=O)(=O)N3CCCCC3)cc2)cc(OC)c1OC`, the inhibition is 3.63% (inactive).

Consider `O=C(Nc1ccn(Cc2ccccc2F)n1)c1ccc(COc2ccc(Cl)cc2Cl)o1`, for which the inhibition is 9.18% (active).

For `Cc1cc(C)cc(C(=O)N(CCc2ccccc2)C2=CC3CCC(C2)N3C)c1` (stereo unspecified), the inhibition was 0.13% (inactive).

As for `Cn1c(=NC(=O)c2ccc3c(c2)OCCO3)sc2cc(S(C)(=O)=O)ccc21`, the inhibition was 3.99% (inactive).

Take `COCCN(C(=O)c1ccco1)c1nnc(-c2ccc(OC)cc2)s1`: the inhibition was 4.86% (inactive).

As to `O=C(NCc1ccccc1)C1=C[C@H](C2CC2)C[C@H](OCc2ccc(CO)cc2)O1`, the inhibition is -0.5% (inactive).

With `Cc1cc(Cl)ccc1OCCCC(=O)NCc1ccccn1`, the inhibition is -1.48% (inactive).

In the case of `Cc1cc(C)n2nc(SCC(N)=O)nc2n1`, the inhibition was -0.25% (inactive).

Consider `Nc1nc(SCc2ccc([N+](=O)[O-])cc2)c2ncn(C3OC(CO)C(O)C3O)c2n1` (stereo unspecified), for which the inhibition was 1.26% (inactive).

Take `COc1cc(OC)c(C(=O)OC(C)C(=O)Nc2cc(C(F)(F)F)ccc2Cl)cc1OC` (stereo unspecified): the inhibition was 0.5% (inactive).

Regarding `COc1ccccc1Oc1ccc(S(=O)(=O)Nc2cccnc2)cc1`, the inhibition is -0.91% (inactive).

Take `N#Cc1c(C(F)(F)F)cc(-c2ccc(Cl)cc2)nc1SCC(=O)O`: the inhibition is 2.99% (inactive).

As for `COc1cc(OC)cc(-c2nnc(N(C)C(=O)c3ccncc3)s2)c1`, the inhibition was 0.96% (inactive).

As to `C=CS(=O)c1sc(Cl)c(N2CCOCC2)c1[N+](=O)[O-]` (stereo unspecified), the inhibition is -1.6% (inactive).

Turning to `COCCn1c(C)cc(C(=O)COC(=O)/C=C/c2cccc(OC)c2)c1C`, the inhibition is 8.25% (inactive).

For the compound `COc1ccc(-c2noc(CSc3ccc(C)cc3)n2)cc1`, the inhibition is 2.24% (inactive).

For `COC(=O)c1sc(NC(=O)c2csc3c2CCCC3)nc1C`, the inhibition is 3.89% (inactive).

Consider `COc1cc2ccccc2cc1C(=O)Nc1ccc(S(=O)(=O)Nc2cc(C)on2)cc1`, for which the inhibition is 9.69% (active).

On to `COC(=O)CSc1nc(C2CC2)nc2ccccc12`, for which the inhibition was -0.4% (inactive).

Turning to `Cc1ccc2nc(COc3ccc(N(C)S(=O)(=O)c4ccccc4)cc3)cc(=O)n2c1`, the inhibition was 2.17% (inactive).

On to `CC(C)Nc1nnc(SCC(=O)/C=C2\N(C)c3ccccc3C2(C)C)s1`, for which the inhibition was 10.6% (active).

On to `Cc1cccc(CC(=O)Nc2c3c(nn2-c2cccc(Cl)c2)CS(=O)C3)c1` (stereo unspecified), for which the inhibition is 9.78% (active).

On to `O=C(NCCc1ccco1)c1nn(Cc2ccccc2)c(=O)c2ccccc12`, for which the inhibition is 11.2% (active).

For the compound `COc1ccc(C(=O)CN(C(=O)c2ccc(Cl)cc2)N2C(=O)c3ccccc3C2=O)cc1`, the inhibition is 4.27% (inactive).

Turning to `COc1ccc(Cl)cc1NC(=O)NC(C)C(C)(C)C` (stereo unspecified), the inhibition was 12.8% (active).

Regarding `N#Cc1ccc(-c2nc3cc(C#N)c(C#N)cc3nc2-c2ccccc2)cc1C#N`, the inhibition was 1.25% (inactive).

Take `C=CCOC(=O)C1=C(C)OC(N)=C(C#N)C1c1ccc(F)cc1` (stereo unspecified): the inhibition is 1.6% (inactive).

For the compound `O=C(N/N=C/c1ccc(OCc2ccccc2)cc1)c1ccc(O)cc1`, the inhibition is 1.57% (inactive).

Turning to `COc1ccc(OC)c(/C=C/C(=O)OCC(=O)Nc2ccc3c(c2)OCCO3)c1`, the inhibition is 7.42% (inactive).

As for `COc1cc(C(=S)N2CCOCC2)cc(OC)c1OC(=O)c1cc([N+](=O)[O-])c(C)c([N+](=O)[O-])c1`, the inhibition is 3.68% (inactive).

As to `CCOC(=O)CC(=O)CSc1nc(-c2ccccc2)cc(-c2ccc(Cl)cc2)c1C#N`, the inhibition was 13.1% (active).

As to `COc1cccc(NC(=O)NCc2ccc(F)cc2)c1`, the inhibition is 5.02% (inactive).

On to `C/C=C(\C)C(=O)NCCN1C2=NC[C@H](Cc3ccc(O)cc3)N2C[C@@H]1Cc1ccc(OC)cc1`, for which the inhibition is -1.63% (inactive).

Regarding `C=CCn1c(SCC(=O)CC(=O)OCC)nc2cc(C(=O)N3CCC(C(N)=O)CC3)ccc2c1=O`, the inhibition was 2.99% (inactive).

As to `Cc1cc2c(c(=O)n1Cc1ccco1)C(c1ccccc1)C(C#N)=C(N)O2` (stereo unspecified), the inhibition is 2.82% (inactive).

Regarding `CC1=C/C(=N\S(=O)(=O)c2ccccc2)C(C(C)C)=CC1=O`, the inhibition was 3.57% (inactive).

As for `COc1cc(/C=C/C(=O)O)cc(S(=O)(=O)Nc2ccccc2SC)c1OC`, the inhibition was 5.01% (inactive).

With `O=C(Cc1cccc2ccccc12)Nc1ccc2oc(-c3ccccc3)nc2c1`, the inhibition is 1.7% (inactive).

Take `CC(NC(=O)CCC(=O)N1CCN(S(=O)(=O)c2ccc(Cl)cc2)CC1)c1ccccc1` (stereo unspecified): the inhibition was 2.73% (inactive).
